Results on eight compounds are retold here after PubChem BioAssay (NCI).

Among the test systems are DU-145 prostate; K-562 leukemia; MALME-3M melanoma; MDA-MB-231 breast; RXF 393 renal; SF-268 CNS; SF-295 CNS; SF-539 CNS; UACC-257 melanoma; M14 melanoma; HCT-15 colon; HT29 colon; SNB-75 CNS; SNB-19 CNS; U251 CNS; PC-3 prostate; SK-MEL-5 melanoma; UACC-62 melanoma; LOX IMVI melanoma; SK-MEL-28 melanoma.
Holding throughout (assay): NCI-60 one-dose screen, 48 h (100 = growth as untreated, 0 = no growth, -100 = all killed)
Holding throughout (settings): 10 µM

The panel holds about 83,000 compounds, 20% with a hit somewhere; the sample as a whole holds those more often.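 96-well plates, one dose, 48 hours. Percent growth reported; active if below 10.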 Unmarked numbers belong to inactive results. Activity calls are given as the source filed them.

`C(=N\Nc1ncnc2sc3c(c12)CCNC3)/c1cccc2ccccc12`: the growth in the test on DU-145 prostate was 100%; in the test with K-562 leukemia it was 2.84% (active); with MALME-3M melanoma it was 92.6%; in the test on MDA-MB-231 breast, 66%; in the test with RXF 393 renal, 85%; with SF-268 CNS, 97.5%. The growth in the test with SF-295 CNS was 104%; in the test on SF-539 CNS it was 85.8%; with UACC-257 melanoma, 104%; in the test with M14 melanoma, 95%; in the test on HCT-15 colon, 18.9%; with HT29 colon it was 16.8%. Further, the growth in the test on SNB-75 CNS was 62.5%; in the test on SNB-19 CNS, 79.1%; in the test with U251 CNS it was 83%; with PC-3 prostate, 76.9%; in the test with SK-MEL-5 melanoma, 97.1%; with UACC-62 melanoma, 101%. Besides, the growth in the test on LOX IMVI melanoma is 50.4%; in the test on SK-MEL-28 melanoma, 103%.
`CC(C)(C)OC(=O)N1CCc2c(sc3ncnc(N/N=C/c4ccc(Br)cc4)c23)C1`: the growth in the test on DU-145 prostate was 92.6%; in the test on K-562 leukemia it was 15.1%; in the test on MALME-3M melanoma, 51.3%; with MDA-MB-231 breast, 73.2%; in the test with RXF 393 renal, 66.4%; with SF-268 CNS, 82.2%. For the same compound, the growth in the test with SF-295 CNS is 49%; in the test with SF-539 CNS, 60.7%; in the test with UACC-257 melanoma, 73.4%; in the test on M14 melanoma it was 47.7%; with HCT-15 colon, 28.1%; in the test on HT29 colon it was 33.8%. Moreover, the growth in the test with SNB-75 CNS was 61.8%; in the test with SNB-19 CNS, 69.5%; in the test on U251 CNS it was 67.3%; with PC-3 prostate it was 44%; with SK-MEL-5 melanoma it was 24%; with UACC-62 melanoma it was 42.2%. Moreover, in the test with SK-MEL-28 melanoma, the growth is 63.2%.
For `O=S(=O)(O)c1ccc(Cl)cc1`, the growth was 101% in the test on DU-145 prostate; 99.7% with K-562 leukemia; 98.2% in the test with MALME-3M melanoma; 107% in the test on MDA-MB-231 breast; 123% with RXF 393 renal; 95.1% in the test on SF-268 CNS. For the same compound, the growth is 109% in the test on SF-295 CNS; 102% in the test on SF-539 CNS; 99.2% in the test with UACC-257 melanoma; 99.7% with M14 melanoma; 100% in the test on HCT-15 colon; 93.6% in the test on HT29 colon. Besides, the growth in the test on SNB-75 CNS is 100%; with SNB-19 CNS it was 102%; with U251 CNS, 101%; in the test on PC-3 prostate it was 96.5%; in the test on SK-MEL-5 melanoma, 98.3%; with UACC-62 melanoma it was 99.8%. Also, the growth in the test on SK-MEL-28 melanoma was 113%.
As for `C=CCn1c(SCC(=O)Nc2ccc(C(=O)/C=C/c3cc(OC)c(OC)c(OC)c3)cc2)nnc1-c1cc(-c2ccc(Cl)cc2)nc2ccccc12`, the growth was 95.3% with DU-145 prostate; 75.9% in the test with K-562 leukemia; 97.8% in the test with MALME-3M melanoma; 75% with MDA-MB-231 breast; 59.4% in the test on RXF 393 renal; 90.9% in the test on SF-268 CNS. The growth with SF-295 CNS was 98%; in the test with SF-539 CNS, 84.3%; with UACC-257 melanoma, 102%; in the test with M14 melanoma it was 95.5%; in the test with HCT-15 colon, 59.5%; with HT29 colon, 74.7%. For the same compound, the growth was 68.8% with SNB-75 CNS; 84.1% in the test with SNB-19 CNS; 86.3% in the test with U251 CNS; 71.7% in the test with PC-3 prostate; 91% in the test with SK-MEL-5 melanoma; 84.2% in the test on UACC-62 melanoma. The growth in the test with LOX IMVI melanoma was 75.5%; in the test with SK-MEL-28 melanoma, 100%.
For the compound `O=C(CSc1nccc(Nc2cccc3ccccc23)n1)c1ccc(Cl)cc1`, the growth with DU-145 prostate was 116%; in the test on K-562 leukemia, 84.3%; in the test on MALME-3M melanoma it was 101%; with MDA-MB-231 breast, 79.1%; in the test with RXF 393 renal, 106%; in the test on SF-268 CNS, 95%. Besides, the growth is 95% in the test on SF-295 CNS; 94.5% with SF-539 CNS; 109% in the test on UACC-257 melanoma; 85.8% in the test with M14 melanoma; 101% with HCT-15 colon; 86.9% with HT29 colon. In addition, the growth was 88% with SNB-75 CNS; 89.3% in the test with SNB-19 CNS; 96.1% in the test on U251 CNS; 83.9% in the test on PC-3 prostate; 98.3% in the test with SK-MEL-5 melanoma; 70.2% with UACC-62 melanoma. For the same compound, the growth with LOX IMVI melanoma is 77.6%; in the test on SK-MEL-28 melanoma, 106%.
Turning to `COc1cc2cc(Oc3ccc(NC(=O)c4ccc(Cl)c(C(F)(F)F)c4)cc3)c(C)nc2cc1OC`, the growth in the test with DU-145 prostate was 43%; with K-562 leukemia, 14.8%; in the test on MALME-3M melanoma it was 37.2%; in the test on MDA-MB-231 breast, 48.3%; in the test with RXF 393 renal, 50.8%; in the test on SF-268 CNS it was 56.1%. Also, the growth with SF-295 CNS is 7.81% (active); with SF-539 CNS it was 57.3%; in the test with UACC-257 melanoma, 36.8%; in the test with M14 melanoma, 18.4%; with HCT-15 colon, 26.9%; in the test on HT29 colon it was 26%. The growth was 68.4% with SNB-75 CNS; 39.3% in the test with SNB-19 CNS; 2.03% (active) with U251 CNS; 4.32% (active) in the test on PC-3 prostate; 25.5% with SK-MEL-5 melanoma; 13.9% with UACC-62 melanoma. Moreover, the growth is 33% in the test on LOX IMVI melanoma and 66.9% in the test with SK-MEL-28 melanoma.
For the compound `CC(=O)C1CCC2C3CC=C4CC(SC(=N)N)CCC4(C)C3CCC12C` (configuration not stated), the growth with DU-145 prostate is 75.5%; in the test on K-562 leukemia it was -5.34% (active); in the test with MALME-3M melanoma, -6.9% (active); with MDA-MB-231 breast, 46.6%; in the test on RXF 393 renal, 25.6%; in the test on SF-268 CNS it was 72%. The growth in the test on SF-295 CNS is 51.1%; in the test with SF-539 CNS, 65.5%; with UACC-257 melanoma, 13.6%; in the test on M14 melanoma, 18.3%; with HCT-15 colon it was 16.3%; with HT29 colon it was 11%. Besides, the growth in the test with SNB-75 CNS is 55.4%; in the test with SNB-19 CNS, 64.2%; in the test on U251 CNS, 30.5%; in the test with PC-3 prostate it was 33%; in the test on SK-MEL-5 melanoma, 15.6%; in the test on UACC-62 melanoma, 64.4%. Besides, in the test with SK-MEL-28 melanoma, the growth is 61.5%.
With `CCCN(CCC)C(=O)[C@H](CC)[C@@H]1CC[C@@H](C)[C@@H]([C@H](C)[C@@H](O)[C@@H](C)C(=O)[C@H](CC)C2O[C@]3(C=C[C@@H](O)[C@]4(CC[C@@](C)([C@H]5CC[C@](O)(CC)[C@H](C)O5)O4)O3)[C@H](C)C[C@@H]2C)O1` (some centres not stated), the growth in the test on DU-145 prostate is 31.5%; in the test on K-562 leukemia, 10.4%; with MALME-3M melanoma, -13.3% (active); in the test with MDA-MB-231 breast, -40.3% (active); in the test on RXF 393 renal, -6.32% (active); with SF-268 CNS, 24.5%. Besides, the growth with SF-295 CNS was -5.79% (active); with SF-539 CNS, 8.44% (active); with UACC-257 melanoma, 8.4% (active); in the test on M14 melanoma, 13.9%; in the test with HCT-15 colon it was -9.51% (active); in the test with HT29 colon it was 7.02% (active). In addition, the growth in the test with SNB-75 CNS was -12.8% (active); in the test on SNB-19 CNS, 17.8%; in the test with U251 CNS, 21.5%; in the test on PC-3 prostate, 6.69% (active); in the test on SK-MEL-5 melanoma it was -92.4% (active); in the test with UACC-62 melanoma, 14.9%. The growth with LOX IMVI melanoma was 1.21% (active); in the test with SK-MEL-28 melanoma it was 24.2%.
